Data reported in PubChem BioAssay AID686978 (National Center for Advancing Translational Sciences (NCATS), 2013).
In all, about 420,000 compounds went through this assay and about 64,000 (15%) were called active. Not shown: some 27% with an inconclusive outcome. Only a sample is shown. Unmarked numbers belong to inactive results. The call rests on the fitted dose curve; in most records, active means well fitted inhibition curve with a large enough effect; inconclusive means small, poorly fitted or top-dose-only effect; inactive means flat fitted curve, though single readings scatter.

Test: qHTS for Inhibitors of human tyrosyl-DNA phosphodiesterase 1 (TDP1): qHTS in cells in absence of CPT; further: nearly all actives have a fitted effect of over 55% in size
Conditions: DT40 Tdp1-/- hTDP1 cells, no CPT, ATP luminescence, 48 h; activity change, negative = growth inhibition: at 46.2 µM (top of the series)
How it was run: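 Growth of hTDP1-complemented DT40 Tdp1-knockout cells is measured by ATP luminescence after at least 48 hr compound exposure at 37 °C, with DMSO substituting for the 20 nM CPT used in the parallel screen.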
On the % scale 0 is the no-effect control and ±100 the full control effect; potency means the concentration at half of the fitted maximal effect.

SMILES	activity change, negative = growth inhibition	Potency
COc1ccc(C2C(=O)N(C3CCCCCC3)CC(=O)N2CCc2ccc(Cl)cc2)cc1OC (stereo not given)	–	23.1 µM (active)
COc1ccc(CCNC(=O)CSc2nnc(CNC(=O)c3cccs3)o2)cc1OC	-2.7%	–
C=CCNC(=O)C1CC=CCC1C(=O)O (stereo not given)	-1.68%	–
Cc1ccc2nc(COc3ccccc3NC(=O)Nc3ccc(F)c(Cl)c3)cc(=O)n2c1	–	14.6 µM (active)
Cn1c(-c2ccc(C(F)(F)F)cc2)cc2onc(-c3ccccc3)c2c1=O	–	inactive
CCCSc1nsc(N)n1	-9.3%	–
CC1CCCCC1NC(=O)c1cc(=O)[nH]c2ccccc12 (stereo not given)	-24.4%	–
COc1ccccc1CNC(=O)c1ccc(N(C)S(=O)(=O)c2ccc(C)cc2)cc1	-10.4%	–
CCOC(=O)c1ccc(N2C(=O)CC(N3CCN(C(=O)c4ccccc4)CC3)C2=O)cc1 (stereo not given)	18.9%	–
O=C(Nc1nnc(Cc2ccc(Cl)cc2)s1)c1ccncc1	-9.95%	–
COc1ccccc1CCNC(=O)c1cccn1-c1nnc(N2CCCCC2)s1	–	1.64 µM (active)
Cc1ccc(OCCOCCOc2ccc(Br)cc2/C=N\NC(=O)c2ccncc2)cc1	–	18.4 µM (active)
CCCCn1c(=N)c(S(=O)(=O)c2ccccc2)cc2c(=O)n3cccc(C)c3nc21	-17.6%	–
CCN(CC)c1ccc2c(Nc3ccccc3)c(C=O)c(=O)oc2c1	-1.93%	–
Cc1cccc(OCc2ccc(C(=O)Nc3ccc(F)cc3)cc2)c1	-17.5%	–
O=c1[nH]nc(CSCc2ccccc2Cl)[nH]1	0.525%	–
CCOC(=O)c1cccc(NC(=O)C2CCCN(S(=O)(=O)c3cnc[nH]3)C2)c1 (stereo not given)	1%	–
O=C(COc1ccc(S(=O)(=O)NCCc2ccccc2)cc1)N1CCCC1	-19.6%	–
COc1cc(/C=N/NC(=O)c2ccc(N3CCCC3=O)cc2)ccc1O	–	16.4 µM (active)
COc1ccccc1/C=C/C=N/NC(=O)CN1CCN(Cc2ccccc2)CC1	-25.1%	–
Cc1onc(-c2c(Cl)cccc2Cl)c1C(=O)c1c[nH]c(C(=O)NC2CC2)c1	-17.8%	–
CCOC(=O)C1=C(NC(=S)NC(=O)c2ccccc2)c2ccccc2CC1(C)C	-29%	–
Cc1cccc(NC(=O)c2cc(S(=O)(=O)N3CCC4(CC3)OCCO4)ccc2F)c1	-12.9%	–
Cc1ccc(Cn2cc(C(=O)NN)c(=O)c3ccc(F)cc32)cc1	-13.2%	–
CC(=O)Nc1ccc(S(=O)(=O)Oc2ccc(/C=N/N=C3/NC(=O)C(CC(=O)O)S3)cc2)cc1 (stereo not given)	-11.2%	–
CSc1n[nH]c(=S)n1N	-6.87%	–
NC(=NC(=O)c1ccccc1)C1=C(O)CCC1=O	10%	–
CCC(C)(C(=O)NC1CCCC1)N(C(=O)CNC(C)=O)c1ccc(C)cc1 (stereo not given)	-23%	–

SMILES	activity change, negative = growth inhibition	Potency
O=C(CSc1nc2ccc(Nc3nc(N4CCOCC4)nc(N4CCOCC4)n3)cc2s1)NCc1ccco1	–	13 µM (active)
CCCCCC(=O)Nc1ccc(S(=O)(=O)Nc2ccc(Cl)nn2)cc1	-0.978%	–
Cc1nn(Cc2ccccc2Cl)c(C)c1NC(=O)Cn1nc([N+](=O)[O-])c(Cl)c1C	-1.09%	–
CC(=O)O[C@H]1c2ccccc2-c2ccccc2[C@@H]1OC(C)=O	1.27%	–
COc1ccc(C2(c3ccc(OC)cc3)NC(=O)N(CC(=O)Nc3cc(C)on3)C2=O)cc1	–	16.4 µM (active)
C#CC(C)(C)NC(=O)CSc1nc2c(c(=O)n(C)c(=O)n2C)n1CCCC	-10.2%	–
Cc1cccc(NC(=O)c2ccc([N+](=O)[O-])o2)c1	–	9.2 µM (active)
CN1CCCC(OC(=O)COc2ccc(Br)cc2)C1 (stereo not given)	6.51%	–
CC(C)(C)n1nnnc1C(c1ccc(F)cc1)N1CCN(Cc2ccc3c(c2)OCO3)CC1 (stereo not given)	-20.6%	–
O=S(=O)(N1CCOCC1)N1CCN(c2ccccc2F)CC1	-6.21%	–
Cc1c(NC(=O)c2cc(-c3ccc(Cl)s3)nc3ccccc23)c(=O)n(-c2ccccc2)n1C	–	16.4 µM (active)
COc1cccc(OC)c1C(=O)Nc1ccc2c(c1)n(C)c(=O)n2C	–	inactive
CCCCn1nnnc1C1(C)CCC(=O)N1Cc1ccc(OC)c(OC)c1 (stereo not given)	-5.49%	–
COC(=O)N(C)C[C@@H]1OCc2cnnn2CCCC(=O)N([C@@H](C)CO)C[C@@H]1C	-12.9%	–
COc1ccccc1CNC(=O)CS(=O)(=O)c1cccc2nsnc12	3.54%	–
CCN(CC(=O)NCc1ccco1)S(=O)(=O)c1ccc(F)cc1	-12.4%	–
Cc1ccccc1CS(=O)(=O)CC1(O)CCN(C(=O)c2cccc(C(F)(F)F)c2)CC1	-6.73%	–
C[C@]12c3[nH]c4ccc(Cl)cc4c3CCN1C(=O)[C@@H](CC(=O)NCCCn1ccnc1)C[C@@H]2C(=O)N1CCOCC1	-13.3%	–
O=C(CSc1ccc(Cl)cc1)NC1CC1	-18.7%	–
Cn1cc(C(=O)c2ccc(Cl)cc2Cl)cc1C(=O)NN	-21.6%	–
CC(=O)Nc1ccc(NC(=O)C2CCCN2S(=O)(=O)c2cccc(C(F)(F)F)c2)cc1 (stereo not given)	8.22%	–
CCc1ccc(C(=O)N2CCN(S(=O)(=O)c3sc(C(=O)O)c(C)c3C(=O)O)CC2)cc1	28%	–
O=C1CC(=O)Nc2cc(S(=O)(=O)N3CCN(c4cccc(C(F)(F)F)c4)CC3)ccc2N1	9.11%	–
Cc1ccc(C(=O)C(=S)N2CCOCC2)cc1	-1.15%	–
COC(=O)[C@]1(CC(C)C)N[C@H](c2ccc(SC3CCCCC3)cc2)[C@@H]2C(=O)N(C)C(=O)[C@@H]21	–	23.1 µM (active)
Cc1cc(C)n(C(=O)CCNC(=O)c2ccccc2Cl)n1	-11.5%	–
CNS(=O)(=O)c1ccc(NC(=O)Nc2ccc3c(c2)OCO3)cc1	-12%	–
